Laboratory results: PubChem BioAssay (NCATS)
Where “and” joins values, the source holds several entries; their conditions need not be identical. Equal entries are not always repeated. Results filed as inconclusive are left out. A call without a number means that no potency is given here. Unmarked numbers belong to inactive results. Calls of active or inactive are those of the source. Unless noted, calls follow the shape of the full dose curve.

Experiments:
[1] = qHTS for Inhibitors of the Functional Ribonucleoprotein Complex (vRNP) of Lassa (LASV) Arenavirus: LASV Primary Screen - GLuc reporter signal (AID 1347082; calls by dose curve; tested in HEK293 reporter line; also: nearly all actives have a fitted effect of over 60% in size; as to activity change, negative = inhibition: series mostly up to about 57 µM)
[2] = qHTS for Inhibitors of the Functional Ribonucleoprotein Complex (vRNP) of Lassa (LASV) Arenavirus: Viability assay - alamar blue signal for LASV Primary Screen (AID 1347083; calls by dose curve; tested in HEK293 reporter line; also: nearly all actives have a fitted effect of over 80% in size; as to activity change, negative = reduced viability: series mostly up to about 57 µM)
[3] = qHTS for Inhibitors of the Functional Ribonucleoprotein Complex (vRNP) of Lymphocytic Choriomeningitis Arenaviruses (LCMV): Viability assay - alamar blue signal for LCMV Primary Screen (AID 1347085; calls by dose curve; tested in HEK293 reporter line; also: nearly all actives have a fitted effect of over 80% in size; as to activity change, negative = lower viability: series mostly up to about 57 µM)
[4] = target: Nucleoprotein (Lymphocytic choriomeningitis virus (strain Armstrong)) (UniProt P09992); experiment: qHTS for Inhibitors of the Functional Ribonucleoprotein Complex (vRNP) of Lymphocytic Choriomeningitis Arenaviruses (LCMV): LCMV Primary Screen - GLuc reporter signal (AID 1347086); also: nearly all actives have a fitted effect of over 70% in size; as to activity change, negative = inhibition: series mostly up to about 57 µM
Nucleoprotein (Lymphocytic choriomeningitis virus (strain Armstrong)), sequence (P09992 whole entry, looked up): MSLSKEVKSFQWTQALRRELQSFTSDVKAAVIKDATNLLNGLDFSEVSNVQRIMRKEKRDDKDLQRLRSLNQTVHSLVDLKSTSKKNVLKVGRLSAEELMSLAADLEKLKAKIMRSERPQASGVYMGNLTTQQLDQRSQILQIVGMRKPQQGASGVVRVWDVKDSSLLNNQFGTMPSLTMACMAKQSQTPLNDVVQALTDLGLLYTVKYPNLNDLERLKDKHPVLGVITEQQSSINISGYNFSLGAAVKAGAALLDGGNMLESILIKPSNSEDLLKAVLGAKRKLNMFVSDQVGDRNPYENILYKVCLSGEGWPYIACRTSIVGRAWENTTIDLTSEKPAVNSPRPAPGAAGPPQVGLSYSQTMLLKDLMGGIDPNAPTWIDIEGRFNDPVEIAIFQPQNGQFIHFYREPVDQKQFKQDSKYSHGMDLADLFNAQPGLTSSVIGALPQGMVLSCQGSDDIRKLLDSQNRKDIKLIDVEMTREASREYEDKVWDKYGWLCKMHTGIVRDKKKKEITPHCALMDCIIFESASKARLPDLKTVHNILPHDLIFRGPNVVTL
Potency is read from the fitted curve at half-maximal effect.

Structure (SMILES)	Potency [1]	Potency [2]	Potency [3]	Potency [4]	activity change, negative = inhibition [1]	activity change, negative = reduced viability [2]	activity change, negative = lower viability [3]	activity change, negative = inhibition [4]
CNC(=O)CN(CCN(CCN(CC(=O)[O-])CC(=O)NC)CC(=O)[O-])CC(=O)[O-].O.[Gd+3]	inactive	inactive	inactive	inactive	–	–	–	–
Nc1ccc(N=Nc2ccccc2)c(N)n1	inactive	inactive	inactive	inactive	–	–	–	–
CC(=O)OC/C=C(C)/C=C/C=C(C)/C=C/C1=C(C)CCCC1(C)C	inactive	inactive	inactive	inactive	–	–	–	–
CCOc1ccccc1C(N)=O	inactive	inactive	inactive	inactive	–	–	–	–
CCN(CC)CC(=O)Nc1c(C)cccc1C	inactive	inactive	inactive	inactive	–	–	–	–
NC(N)=N/N=C/c1c(Cl)cccc1Cl	inactive	inactive	inactive	inactive	–	–	–	–
CC1(C)[C@@H]2CC[C@@]1(C)C(=O)C2	inactive	inactive	inactive	inactive	–	–	–	–
NC(=O)Cc1cccc(C(=O)c2ccccc2)c1N	inactive	inactive	inactive	inactive	–	–	–	–
O=C1OC(c2ccc(O)cc2)(c2ccc(O)cc2)c2ccccc21	inactive	inactive	inactive	inactive	–	–	–	–
O=C(OCc1ccccc1)c1ccc(O)cc1	inactive	inactive	inactive	inactive	–	–	–	–
NNc1nnc(NN)c2ccccc12	inactive	inactive	inactive	inactive	–	–	–	–
CCCCC/C=C\C/C=C\CCCCCCCC(=O)NC(C)c1ccccc1 (stereo not given)	inactive	inactive	inactive	inactive	–	–	–	–
NC(=O)C1(N2CCCCC2)CCN(CCCC(=O)c2ccc(F)cc2)CC1	inactive	inactive	inactive	inactive	–	–	–	–
O=C(/C=C/c1ccccc1)NCCO	inactive	inactive	inactive	inactive	–	–	–	–
O=C(O)c1cn(-c2ccc(F)cc2)c2cc(N3CCNCC3)c(F)cc2c1=O	inactive	inactive	inactive	inactive	–	–	–	–
CCOC(=O)[C@@](C)(N)Cc1ccc(O)c(O)c1	inactive	inactive	inactive	inactive	–	–	–	–
COc1ccc2cc(C=O)ccc2c1	inactive	inactive	inactive	inactive	–	–	–	–
CCOC(=O)N1CCC(Nc2ccc(Cl)cc2N)CC1	inactive	inactive	inactive	inactive	–	–	–	–
O=C(Cn1ccnc1[N+](=O)[O-])NCCO	inactive	inactive	inactive	inactive	–	–	–	–
CCN(CC)CC(=O)Nc1c(C)cccc1C(=O)OC	inactive	inactive	inactive	inactive	–	–	–	–

Structure (SMILES)	Potency [1]	Potency [2]	Potency [3]	Potency [4]	activity change, negative = inhibition [1]	activity change, negative = reduced viability [2]	activity change, negative = lower viability [3]	activity change, negative = inhibition [4]
C[C@]12CCC(=O)C=C1CC[C@@H]1[C@@H]2CC[C@@]2(C)[C@H]1CC[C@]2(O)C(=O)CO	inactive	inactive	inactive	inactive	–	–	–	–
C/C(=C(\CCOP(=O)(O)O)SC(=O)c1ccccc1)N(C=O)Cc1cnc(C)nc1N	–	–	–	–	1.78% [at 5.82 µM]	7.22% [at 5.82 µM]	-0.415% [at 5.82 µM]	-1.19% [at 5.82 µM]
CC(C)NCC(O)COc1ccc(COCCOC(C)C)cc1 (stereo not given)	inactive	inactive	inactive	inactive	–	–	–	–
CN(C)c1ccc(C(=C2C=CC(=[N+](C)C)C=C2)c2ccc(N(C)C)cc2)cc1	1220 nM (active)	3850 nM (active)	5.62 µM (active) and 3.85 µM (active)	1530 nM (active)	–	–	–	–
CCOCCn1c(N2CCCN(C)CC2)nc2ccccc21	inactive	inactive	inactive	inactive	–	–	–	–
CCN(CCCCOC(=O)c1ccc(OC)c(OC)c1)C(C)Cc1ccc(OC)cc1 (stereo not given)	inactive	inactive	inactive	inactive	–	–	–	–
C[C@]1(Cn2ccnn2)[C@H](C(=O)O)N2C(=O)C[C@H]2S1(=O)=O	inactive	inactive	inactive	inactive	–	–	–	–
Oc1c(I)cc(Cl)c2cccnc12	inactive	inactive	inactive	inactive	–	–	–	–
COc1ccc2[nH]c(S(=O)Cc3ncc(C)c(OC)c3C)nc2n1 (stereo not given)	inactive	inactive	inactive	inactive	–	–	–	–
CC(=O)Oc1ccc(C(c2ccc(OC(C)=O)cc2)c2ccccn2)cc1	inactive	inactive	inactive	inactive	–	–	–	–
COc1cc2c(cc1OC)-c1cc(=Nc3c(C)cc(C)cc3C)n(C)c(=O)n1CC2	inactive	inactive	inactive	inactive	–	–	–	–
C/C(=C(/OCCOc1ccc(Cl)cc1)c1ccc(Cl)cc1Cl)n1ccnc1	inactive	inactive	inactive	inactive	–	–	–	–
O=Cc1ccccc1C=O	inactive	inactive	inactive	inactive	–	–	–	–
CCN[C@H]1C[C@H](C)S(=O)(=O)c2sc(S(N)(=O)=O)cc21	inactive	inactive	inactive	inactive	–	–	–	–
C[C@]12CC[C@@H]3c4ccc(O)cc4CC[C@H]3[C@@H]1CC[C@@H]2OC(=O)CCC1CCCC1	inactive	inactive	inactive	inactive	–	–	–	–
CC(=O)OCC1=C(C(=O)O)N2C(=O)[C@@H](NC(=O)CSc3ccncc3)[C@H]2SC1	inactive	inactive	inactive	inactive	–	–	–	–
CN1CCC(=C2c3ccccc3CCc3sccc32)CC1	inactive	inactive	inactive	inactive	–	–	–	–
Nc1cc(C(F)(F)F)ccc1S	inactive	inactive	inactive	inactive	–	–	–	–
CN(C)CCOC(c1ccccc1)c1ccccc1	inactive	inactive	inactive	inactive	–	–	–	–
COC(=O)C1=C(C)NC(C)=C(C(=O)OCCN2CCN(C(c3ccccc3)c3ccccc3)CC2)C1c1cccc([N+](=O)[O-])c1 (stereo not given)	inactive	inactive	inactive	inactive	–	–	–	–

Structure (SMILES)	Potency [1]	Potency [2]	Potency [3]	Potency [4]	activity change, negative = inhibition [1]	activity change, negative = reduced viability [2]	activity change, negative = lower viability [3]	activity change, negative = inhibition [4]
Cc1sccc1Br	inactive	inactive	inactive	inactive	–	–	–	–
COCC(=O)O[C@]1(CCN(C)CCCc2nc3ccccc3[nH]2)CCc2cc(F)ccc2[C@@H]1C(C)C	inactive	inactive	inactive	inactive	–	–	–	–
NS(=O)(=O)c1cc2c(cc1Cl)CN(C1CCCCC1)C2=O	inactive	inactive	inactive	inactive	–	–	–	–
COc1cccc(N(C)C(=S)Oc2ccc3c(c2)CCCC3)n1	inactive	inactive	inactive	inactive	–	–	–	–
CCCCN(CCCC)CC(O)c1cc(Cl)cc2c1-c1ccc(Cl)cc1/C2=C/c1ccc(Cl)cc1 (stereo not given)	inactive	inactive	inactive	inactive	–	–	–	–
CC(C)(C)C(=O)OCOC(=O)C1N2C(=O)CC2S(=O)(=O)C1(C)C (stereo not given)	inactive	inactive	inactive	inactive	–	–	–	–
O=C(CCCN1CCC(O)(c2ccc(Br)cc2)CC1)c1ccc(F)cc1	inactive	inactive	inactive	inactive	–	–	–	–
O=C(NCC1CN(c2ccc(N3CCOCC3=O)cc2)C(=O)O1)c1ccc(Cl)s1 (stereo not given)	inactive	inactive	inactive	inactive	–	–	–	–
CC(=O)c1ccc2c(c1)N(CCCN(C)C)c1ccccc1S2	inactive	inactive	inactive	inactive	–	–	–	–
CCN(CC)CCCN(c1ccccc1)C1Cc2ccccc2C1	inactive	inactive	inactive	inactive	–	–	–	–
CCN(CC)CCNC(C(=O)OCCC(C)C)c1ccccc1 (stereo not given)	inactive	inactive	inactive	inactive	–	–	–	–
C/C=C/c1ccc(O)c(OC)c1	inactive	inactive	inactive	inactive	–	–	–	–
N[C@H](C(=O)O)[C@@H](O)c1ccc(O)c(O)c1	inactive	inactive	inactive	inactive	–	–	–	–
CC(C)(C)CC(=O)OCC(=O)[C@@]1(O)CC[C@H]2[C@@H]3CCC4=CC(=O)C=C[C@]4(C)[C@H]3[C@@H](O)C[C@@]21C	inactive	inactive	inactive	inactive	–	–	–	–
CCOC(=O)[C@H](CCc1ccccc1)N[C@H]1CS[C@H](c2cccs2)CN(CC(=O)O)C1=O	inactive	inactive	inactive	inactive	–	–	–	–
COc1ccc(S(=O)(=O)N2c3ccc(Cl)cc3[C@@](O)(c3ccccc3Cl)[C@H]2C(=O)N2CCC[C@@H]2C(N)=O)cc1OC	inactive	inactive	inactive	inactive	–	–	–	–
OCCN1CCN(CCCN2c3ccccc3C=Cc3ccccc32)CC1	inactive	inactive	inactive	inactive	–	–	–	–
CC[N+](CC)(CC)CCOC(=O)C(C1CCCC1)C1CCCC1	inactive	inactive	inactive	inactive	–	–	–	–
CCC1NC(=O)c2cc(S(N)(=O)=O)c(Cl)cc2N1 (stereo not given)	inactive	inactive	inactive	inactive	–	–	–	–
CCCCCCCC/C=C\CCCCCCCCN	inactive	inactive	inactive	inactive	–	–	–	–
